# Test results from the OligoGym collection.
# Experiments:
# Experiment in all cases: pooled miR-30 sensor sort-seq; sequence = guide strand
# Details in all cases: shRNA
# CASQ1 = molecular target: CASQ1
# CASP8 = molecular target: CASP8
# CBL = molecular target: CBL
# CBWD1 = molecular target: CBWD1
# CCDC102B = molecular target: CCDC102B
# CCDC56 = molecular target: CCDC56
# CD180 = molecular target: CD180
# CD320 = molecular target: CD320
# CDC23 = molecular target: CDC23
# CD86 = molecular target: CD86
# CD8B = molecular target: CD8B
# CDK9 = molecular target: CDK9
# CDH2 = molecular target: CDH2
# Note: reference of the scale not given here.
sequence,measurement,setting,value
TTCACCTTCAATCAATTCCACA,sensor-assay potency score (higher = more potent),CASQ1,-1.32
TCTCTAAGAACTCGAAACCATC,sensor-assay potency score (higher = more potent),CASQ1,-1.47
ATCCTTCTCAGAGTCTACCAGC,sensor-assay potency score (higher = more potent),CASQ1,-1.1
ATGCTCTGAGTCTTTGCTCTTG,sensor-assay potency score (higher = more potent),CASQ1,-1.26
ATACTTCTTGAACACATTCTTG,sensor-assay potency score (higher = more potent),CASQ1,-1.25
TTCTCAGAGTCTACCAGCCCGA,sensor-assay potency score (higher = more potent),CASQ1,-1.38
TTCTGAAATCTGATAGAGCATG,sensor-assay potency score (higher = more potent),CASP8,-1.4
TTGAGGTGATGATAAATCCATT,sensor-assay potency score (higher = more potent),CASP8,-0.92
TTCTTGTCATCCTTGTTGCTTA,sensor-assay potency score (higher = more potent),CASP8,-0.496
TTGGGTTCTGACACAACCGCAC,sensor-assay potency score (higher = more potent),CBL,0.227
TGAGGGAACACATACTCGCTGC,sensor-assay potency score (higher = more potent),CBL,-0.456
TTTATTGTGAGGGATTGTCTGG,sensor-assay potency score (higher = more potent),CBL,-0.649
TTGATTTGGGCACAGACTCTTT,sensor-assay potency score (higher = more potent),CASP8,-0.862
TACAGGATTAGAGAGAGTGGGG,sensor-assay potency score (higher = more potent),CASQ1,-0.52
AACACATTCTTGTAGTTCTTTG,sensor-assay potency score (higher = more potent),CASQ1,-0.85
TAGGACATCAAGCAGAAACTCC,sensor-assay potency score (higher = more potent),CASQ1,-0.771
TAACCTGCCTAACTCCACGTGC,sensor-assay potency score (higher = more potent),CASP8,-0.566
ATACGTACAGCTATCAATCTGC,sensor-assay potency score (higher = more potent),CBL,0.514
TAATGCTCTGAGTCTTTGCTCT,sensor-assay potency score (higher = more potent),CASQ1,-0.39
TACTTCTTGAACACATTCTTGT,sensor-assay potency score (higher = more potent),CASQ1,0.247
ATAGTCGTTGATTATCTTCAGC,sensor-assay potency score (higher = more potent),CASP8,-0.538
TAGCCAATGAGTTTGATCTCAT,sensor-assay potency score (higher = more potent),CASQ1,-0.312
TTTCACTTCGTCATACGTCAAA,sensor-assay potency score (higher = more potent),CBL,-0.674
AAATTCTCCATAAACACCCTAA,sensor-assay potency score (higher = more potent),CBL,-0.0479
TTCAGAGTTGATTCTCCGCGGG,sensor-assay potency score (higher = more potent),CBL,-0.689
TTGTCTTCTAGGACTTGGGCTG,sensor-assay potency score (higher = more potent),CASQ1,-0.338
TTGATCACACGGTCCACACCAT,sensor-assay potency score (higher = more potent),CASQ1,-0.226
TTCATGGTAGAGGAGTGCCAGC,sensor-assay potency score (higher = more potent),CASQ1,-1.44
TAGTTCTTTGCATTGACATTGA,sensor-assay potency score (higher = more potent),CASQ1,-0.428
TTGTGAGGCCTTGTCATCCTCG,sensor-assay potency score (higher = more potent),CASQ1,-0.34
TTACTTTCAATAACCACCCTGG,sensor-assay potency score (higher = more potent),CASP8,0.486
TTCTTTGCCACCTTGCTGTCGA,sensor-assay potency score (higher = more potent),CASQ1,0.0735
AAGCAACTTGTCTAGTAGCTTC,sensor-assay potency score (higher = more potent),CBWD1,-0.327
ATCAACACCATCTAGATTGGGC,sensor-assay potency score (higher = more potent),CCDC102B,0.0383
TCATCTAGGAAACGCTCCTGGG,sensor-assay potency score (higher = more potent),CCDC56,-1.24
TCGGGTGTCAGCTTCTCCCGAG,sensor-assay potency score (higher = more potent),CCDC56,-0.206
TAGCTGAGGACATTCTTTGAAT,sensor-assay potency score (higher = more potent),CD180,-0.948
TTGCACTGAGCACCGCAGCAGC,sensor-assay potency score (higher = more potent),CD320,-1.06
TCTCATTGGTTCCACAGCCGAG,sensor-assay potency score (higher = more potent),CD320,-1.57
TAGTTGATTGAGTTTCTCGTAA,sensor-assay potency score (higher = more potent),CDC23,-0.361
TTTTCTCTTTTCTTGGTCTGTT,sensor-assay potency score (higher = more potent),CD86,-0.104
TGTACAACTAAGACATTTGTAT,sensor-assay potency score (higher = more potent),CD8B,0.113
AAGATGGTCATATTGCTCGTAA,sensor-assay potency score (higher = more potent),CD86,-0.638
TATACTTGGAATGAACACTGTC,sensor-assay potency score (higher = more potent),CD86,1.09
TAGAATTAGACAGAAAACCATC,sensor-assay potency score (higher = more potent),CD86,-0.951
TATCTTCTCCTGTTCCACCTCT,sensor-assay potency score (higher = more potent),CD8B,0.0744
TTCTCCAGTGGATGTAATCTTA,sensor-assay potency score (higher = more potent),CD8B,-0.513
TATTGCTGTAGTATCCATGCAG,sensor-assay potency score (higher = more potent),CD8B,0.681
AACACTGTCAAATTTCTCTTTG,sensor-assay potency score (higher = more potent),CD86,-0.375
TACTGAGGGAGATTTTAGCCTC,sensor-assay potency score (higher = more potent),CD8B,-0.613
TAATCTTAGTTGTTTCATGAAA,sensor-assay potency score (higher = more potent),CD8B,-1.22
TTTTTCCACATCGTGCTCGTTA,sensor-assay potency score (higher = more potent),CD8B,-0.473
TTTGTGCACAAGTTGAAGCTTC,sensor-assay potency score (higher = more potent),CDC23,-0.382
TTTATGTACACATTTTCTGTTA,sensor-assay potency score (higher = more potent),CD86,-0.664
TTGTGAAGTCTCAGGGTCCAAC,sensor-assay potency score (higher = more potent),CD86,-1.21
TACTATTTCAGGTTGACTGAAG,sensor-assay potency score (higher = more potent),CD86,-0.445
TTTATTAAAACAGACCAGCTTG,sensor-assay potency score (higher = more potent),CDC23,-0.155
ATTATCTTGAGATTTCTGCATA,sensor-assay potency score (higher = more potent),CD86,-0.445
AAGGAAATCAACCACACTCAGC,sensor-assay potency score (higher = more potent),CD8B,-1.28
TTGGTTTGCACCTTTATGTATG,sensor-assay potency score (higher = more potent),CD8B,-1.15
TTGAGGGTGGACTTCTTGGTGG,sensor-assay potency score (higher = more potent),CD8B,-0.918
TATAATCCTATCTCCTTGCTTG,sensor-assay potency score (higher = more potent),CDC23,0.291
TTATATTAGAAATTGGTACTAT,sensor-assay potency score (higher = more potent),CD86,0.249
TAAGAATCAAACATCATTCTGG,sensor-assay potency score (higher = more potent),CDC23,0.585
TTATTTGTACAACTAAGACATT,sensor-assay potency score (higher = more potent),CD8B,-1.21
TTGCATCCCGAAACACAGCTAT,sensor-assay potency score (higher = more potent),CD8B,-0.634
TATGTATGCAGGGGTCTGCTGG,sensor-assay potency score (higher = more potent),CD8B,-1.19
TTTAGCCTCGCAGGACAGCATC,sensor-assay potency score (higher = more potent),CD8B,-1.65
TTGAGTGGAGAAACTCTGCGTG,sensor-assay potency score (higher = more potent),CDC23,0.52
AACACAGCTATCTTCTCCTGTT,sensor-assay potency score (higher = more potent),CD8B,-0.341
TACATTTGGTTCCACAAGGGGG,sensor-assay potency score (higher = more potent),CD8B,-0.791
TATTTGTACAACTAAGACATTT,sensor-assay potency score (higher = more potent),CD8B,-1.4
TAACCGTGTATAGATGAGCAGG,sensor-assay potency score (higher = more potent),CD86,-0.921
TATATTTGATGTAACACTGGGC,sensor-assay potency score (higher = more potent),CDC23,0.351
AAACACAGCTATCTTCTCCTGT,sensor-assay potency score (higher = more potent),CD8B,0.733
TAACCGGCACACTCTCTTCTTG,sensor-assay potency score (higher = more potent),CD8B,-0.762
ATTGAAATAAGCTTGAATCTTC,sensor-assay potency score (higher = more potent),CD86,0.247
TAAATGCACAACACTTTTGTGC,sensor-assay potency score (higher = more potent),CDC23,-0.535
TATAGCTAACAATATAGCCATC,sensor-assay potency score (higher = more potent),CDC23,-1.75
TCTATCAACTGCAACTCTGTGT,sensor-assay potency score (higher = more potent),CDC23,0.16
TGAAGGATCTTGATCTCCCGCA,sensor-assay potency score (higher = more potent),CDK9,-0.0916
TAAGCTGAGCAAAATCACCATT,sensor-assay potency score (higher = more potent),CDH2,-0.593
TTGACCACGGTGACTAACCCGT,sensor-assay potency score (higher = more potent),CDH2,-0.441
ATAACTGTAACAGACACGGTTG,sensor-assay potency score (higher = more potent),CDH2,-0.196
